CYP2C9 act – human CYP2C9 activators, primary screen, biochemical, luminescence. recombinant CYP2C9, luciferin-H conversion; stronger effect = higher value; factor 1 = untreated enzyme, 0 = blocked. activation factor at 5 µM. actives 1.4% (n = 96,000). Cytochrome P450 2C9 (Homo sapiens), P11712;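 active = activation factor of 2 or more for CYP2C9 at a 5 µM dose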;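 note: 0 = sulfaphenazole-blocked wells and 1 = vehicle-only wells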
CYP2C19 inhib – blockers of cytochrome P450 2C19 activity – biochemical, luminescence, ADME assay, primary screen; inhibition, % at 5 µM; CYP2C19 Supersomes, luciferin-H EGE luminescence, 30 min; AID 778, 2007; actives 21% (n = 96,000);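 active = CYP2C19 inhibition above a set limit at 5 µM in the primary screen, cut at about 50% in these data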;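 note: plate controls were negative control wells for no effect and 2.5 mM tranylcypromine positive control for full effect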
sEH activator – soluble epoxide hydrolase activators, primary screen, biochemical, human sEH | Bifunctional epoxide hydrolase 2 (Homo sapiens), P34913 | activation, % at 2 µM | purified human sEH enzymatic activity, activator screen | AID 717, 2007 | actives 0.04% (n = 91,000); in the data active = activation above about 37%
Target sequence (P34913 whole entry, looked up): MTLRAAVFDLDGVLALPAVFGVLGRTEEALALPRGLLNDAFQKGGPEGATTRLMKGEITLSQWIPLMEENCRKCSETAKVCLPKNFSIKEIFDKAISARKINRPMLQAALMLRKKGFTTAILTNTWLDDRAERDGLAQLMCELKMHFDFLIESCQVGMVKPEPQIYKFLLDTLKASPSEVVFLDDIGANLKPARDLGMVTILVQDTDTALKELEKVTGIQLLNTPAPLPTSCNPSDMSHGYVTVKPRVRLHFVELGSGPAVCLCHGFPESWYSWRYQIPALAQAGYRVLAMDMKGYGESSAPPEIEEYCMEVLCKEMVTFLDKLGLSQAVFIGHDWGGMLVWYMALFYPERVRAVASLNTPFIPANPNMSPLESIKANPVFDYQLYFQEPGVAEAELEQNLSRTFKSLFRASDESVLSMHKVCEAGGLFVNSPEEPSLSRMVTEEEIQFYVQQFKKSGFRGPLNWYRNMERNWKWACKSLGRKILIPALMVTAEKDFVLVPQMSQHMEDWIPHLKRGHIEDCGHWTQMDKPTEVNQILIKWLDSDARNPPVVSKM
CYP2C19 activ – human CYP2C19 activators, primary screen, biochemical, luminescence | Cytochrome P450 2C19 (Homo sapiens), P33261 | recombinant CYP2C19, luciferin-H EGE luminescence; stronger effect = higher value; 0 = fully inhibited enzyme, 1 = untreated enzyme | 96,000 tested, under 10 active | AID 1025, 2008 | activation factor at 5 µM;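 active = activation factor of at least 2 at 5 µM in the primary screen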;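 note: 0 = wells with 2.5 mM tranylcypromine and 1 = vehicle-only wells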
sEH inh – soluble epoxide hydrolase inhibitors, primary screen, biochemical, human sEH; Bifunctional epoxide hydrolase 2 (Homo sapiens), P34913; recombinant human sEH enzymatic activity assay; inhibition, % at 2 µM; actives 0.34% (n = 91,000); AID 707, 2007; in the data active = inhibition above about 80%
CYP2C9 inh – blockers of cytochrome P450 2C9 activity – biochemical, luminescence, ADME assay, primary screen | P11712 | CYP2C9 Supersomes, luciferin-H conversion | inhibition, % at 5 µM | actives 20% (n = 96,000) | AID 777, 2007;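 active = blocking of liver enzyme CYP2C9 beyond about 50% at 5 µM, limit read from the data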
Starred values were filed as active, the others as inactive; · = no result shown; ! = a repeat was not active. Sampled rows, rich in hits. Any-hit rate of the full collection: about 27%.

SMILES	CYP2C9 act	CYP2C19 inhib	sEH activator	CYP2C19 activ	sEH inh	CYP2C9 inh
COc1ccc(C(=O)NCc2nnc(SCC(=O)N3CCCCC3)o2)cc1OC	0.8	33	10	0.7	-9	22
COc1ccc(C(=O)c2ccc(N3CCN(C4CC(=O)NC4=O)CC3)cc2)cc1F (stereo not drawn)	1	-1	10	1	-13	-4
O=C(CSc1nc2ccccc2[nH]1)NC(=O)NCc1ccco1	0.8	57*	·	0.4	·	22
COCCn1c(CN2CCN(c3cccc(Cl)c3)CC2)nc2c1c(=O)n(C)c(=O)n2C	0.2	44	6	0.6	-4	77*
CN(Cc1ccccc1)c1oc(COc2ccccc2F)nc1C#N	0	100*	·	0	·	99*
Cc1ccc(SCCNC(=S)Nc2cc(C)ccc2C)cc1	0.6	54*	1	0.5	-1	42
O=C(O)CCCn1c(=O)[nH]c2ccccc2c1=O	0.9	-6	-8	1.1	8	6
CC(C)NC(=O)c1cc2cc(Br)ccc2oc1=O	0.5	61*	-2	0.4	2	50*
COc1ccccc1NS(=O)(=O)c1ccccc1C#N	2.7*	58*	-4	0.4	3	-174
C1=CC2c3ccccc3NC(c3ccncc3)C2C1 (stereo not drawn)	0.3	82*	-2	0.2	1	73*
COc1ccccc1Nc1nnc(SCC(=O)N2CCCC2=O)s1	2.7*	57*	9	0.4	-10	-167
O=C(CSc1ncn[nH]1)NCCC(c1ccccc1)c1ccccc1	0.3	83*	-10	0.2	11	65*
C/C(CC(=O)NCc1ccco1)=N\NC(=O)Cc1ccc(Cl)cc1	0.9	10	1	0.9	2	7
CCOC(=O)C1CCN(c2c(NCCN3CCN(c4ccccc4)CC3)c(=O)c2=O)CC1	1	-1	-3	1	3	-4
O=C(NCC1CCCO1)c1ccccc1-c1nc(-c2ccccc2)no1 (stereo not drawn)	0.4	24	10	0.8	-10	58*
COc1ccc(NC(=O)CCCSc2nc(-c3ccco3)cc(C(F)(F)F)n2)cc1OC	·	·	-35	·	38	·
CCOC(=O)c1nn(-c2cccc(Cl)c2)c(C)c1C(C)=O	0.4	100*	-7	0	8	64*
CCn1c(CC(=O)Nc2ccccc2F)nnc1SCC(=O)N1CCN(c2ccccc2)CC1	0.6	14	-1	0.9	0	44
CCOC(=O)C(C)c1nn(C)c(=O)c2ccccc12 (stereo not drawn)	0.8	67*	5	0.3	-3	15
CC1=C(C(=O)NC2CCCCC2C)C2(CCC(C)CC2)OC1=O (stereo not drawn)	0.5	91*	·	0.1	·	48
C=CCOc1c(Cl)cc(CNc2ccc(N(C)C)cc2)cc1OC	0.3	96*	-1	0	3	72*
CCC1(C)OCC(Cn2c3ccccc3c3ccccc32)O1 (stereo not drawn)	·	·	5	·	-2	·
CCCC(=O)Nc1nnc(CCN2CCCCC2)s1	1.1	-8	8	1.1	-6	-11
O=C(Nc1ccc(-c2nc3ccccc3o2)cc1)C1CCCO1 (stereo not drawn)	1.3	7	-4	0.9	10	-28
N#Cc1nc(-c2ccc(OCc3ccccc3)cc2)oc1NCc1cccnc1	0.8	10	6	0.9	-8	22
SMILES	CYP2C9 act	CYP2C19 inhib	sEH activator	CYP2C19 activ	sEH inh	CYP2C9 inh
COc1cc(C(=O)Oc2ccccc2N)cc(OC)c1OC	0.3	43	·	0.6	·	68*
C=CCNC(=O)CCNS(=O)(=O)c1ccc(Br)cc1	1.6	20	·	0.8	·	-59
O=C(NC1CS(=O)(=O)CC1NCc1ccccc1)c1ccccc1 (stereo not drawn)	1.1	34	·	0.7	·	-7
COc1cc2cc(C(c3nnnn3C(C)(C)C)N3CCc4ccccc4C3)c(=O)[nH]c2cc1OC (stereo not drawn)	0.2	65*	-7	0.3	8	81*
O=C(CSc1nc(Cc2ccccc2)nc2ccccc12)c1ccc2c(c1)OCCO2	0.1	8	·	0.9	·	89*
COC(=O)c1cc(Br)c(=O)n(-c2ccc(F)cc2)c1	0.9	89*	17	0.1	-15	15
CCOC(=O)C1=C(C)N(CCO)C(=O)NC1c1cccc(O)c1 (stereo not drawn)	1.1	-14	0	1.1	0	-6
Cc1cnc(N)c2c(=O)oc3ccccc3c12	2*	-5	·	1	·	-102
CC1CCc2ccccc2N1C(=O)c1cccs1 (stereo not drawn)	0.7	22	2	0.8	1	28
COCCCNC(=O)c1ccc(Cn2c(=O)c3ccccc3n(Cc3ccccc3C)c2=O)cc1	0.2	78*	-23	0.2	23	80*
O=C1Cn2c(nc3ccccc32)N1c1cccc(C(F)(F)F)c1	0.7	59*	6	0.4	-9	31
COc1ccc(C(=O)NCCNC(=O)c2cc(OCC(F)(F)F)ccc2OCC(F)(F)F)cc1	0.9	-3	1	1	0	10
COc1ccccc1C(=O)O/N=C1/CCCc2c1ccc(OC)c2[N+](=O)[O-]	0.5	85*	-3	0.1	3	51*
COc1cccc(OCCn2ccnc2)c1	·	·	-3	·	6	·
CCC(=O)n1nc(-c2cccnc2)nc1NCc1ccc(OC)cc1	0.4	73*	10	0.3	-12	61*
CN=C1CC(C)(C)CC(=O)/C1=C(/O)CCC(=O)NC	·	·	-7	·	6	·
O=C(CSc1nc2ccccc2c(=O)n1Cc1ccco1)NCc1ccco1	·	·	-6	·	7	·
Cc1ccc2nc(SCC(=O)NC(=O)NCc3ccco3)[nH]c2c1	0.3	80*	·	0.2	·	71*
COc1ccc(C(=O)CSc2nnc(CNC(=O)c3ccc(OC)cc3)n2C)cc1	1	10	2	0.9	-2	4
CCOC(=O)CCc1c(C)c2ccc(OCC(=O)OC(C)C)cc2oc1=O	0.8	12	17	0.9	-13	25

Source: PubChem
